SMILES strings stand for the structures. A structure can be active in one record and inactive in another. Activity calls are given as the source filed them. Rule for the calls: active = hit-call score of the fitted dose curve at least 0.9, where 1 is the maximum; inactive = score below 0.9.

Retinoic acid receptor alpha (Homo sapiens), sequence (P10276 whole entry, looked up): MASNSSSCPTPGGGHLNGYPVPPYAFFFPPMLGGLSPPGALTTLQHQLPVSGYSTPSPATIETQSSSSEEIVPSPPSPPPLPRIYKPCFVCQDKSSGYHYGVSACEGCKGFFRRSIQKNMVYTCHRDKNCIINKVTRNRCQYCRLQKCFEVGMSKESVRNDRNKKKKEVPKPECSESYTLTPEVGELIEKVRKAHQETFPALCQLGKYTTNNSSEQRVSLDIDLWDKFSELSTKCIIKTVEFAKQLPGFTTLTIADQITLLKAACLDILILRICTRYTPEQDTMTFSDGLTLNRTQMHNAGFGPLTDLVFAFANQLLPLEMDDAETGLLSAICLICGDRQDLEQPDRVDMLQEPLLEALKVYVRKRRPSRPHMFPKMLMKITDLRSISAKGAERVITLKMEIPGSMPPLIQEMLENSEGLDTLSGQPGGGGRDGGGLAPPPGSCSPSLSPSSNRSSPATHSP

This test has as its target Retinoic acid receptor alpha (Homo sapiens) (UniProt P10276). Kind of test: ATG_DR5_RAR_CIS: Attagene CIS-FACTORIAL HepG2 Assay for human Retinoic Acid Receptor Alpha (RARE), DR5 submotif (AID 2282934).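 For AC50: reporter responds to endogenous RAR alpha beta and gamma in HepG2 not RARA alone.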 As to conditions: HepG2 Attagene cis-factorial RARE DR5 reporter, mRNA; actives raise or lower the signal. The protocol:
ATG_CIS is a cell-based, multiplexed-readout assay that uses HepG2, a human liver cell line, with measurements taken at 24 hours after chemical dosing in a 24-well plate.ATG_DR5_RAR_CIS is one of 52 assay component(s) measured or calculated from the ATG_CIS assay. It is designed to make measurements of mRNA induction, a form of inducible reporter, as detected with fluorescence intensity signals by Reverse transcription polymerase chain reaction (RT-PCR) and Capillary electrophoresis technology.Data from the assay component ATG_DR5_RAR_CIS was analyzed into 1 assay endpoint. This assay endpoint, ATG_DR5_CIS, was analyzed with bidirectional fitting relative to DMSO as the negative control and baseline of activity. Using a type of inducible reporter, measures of mRNA for gain or loss-of-signal activity can be used to understand the reporter gene at the transcription factor-level as they relate to the gene RARA and RARB and RARG. Furthermore, this assay endpoint can be referred to as a primary readout, because this assay has produced multiple assay endpoints where this one serves a reporter gene function. To generalize the intended target to other relatable targets, this assay endpoint is annotated to the nuclear receptor intended target family, where the subfamily is non-steroidal.
Human liver HepG2 cells are transiently transfected with multiple reporter transcription units (MRTUs) in 6-well plates using FuGene 6 reagent (Roche; 3 ml FuGene/1 mg DNA). The MRTU constructs are regulated by a cis-regulating element (promoter). […] A major difference between the CIS and TRANS system is that in CIS activities of endogenous TFs are measured, whereas the TRANS assay evaluates changes in activities of exogenous, chimeric NR-Gal4 proteins. […] At the end of 24 hour incubation, total RNA was isolated using TriZol reagent (Invitrogen). The isolated RNA is then reverse-transcribed using oligo(dT) primer and Mo-MLV reverse transcriptase (Invitrogen) with DNAse I (Ambion) treatment for 30 min. The one-tenth of the produced cDNA was amplified by PCR using Taq DNA polymerase (Invitrogen) and two reporter sequence-specific primers. The PCR products were fluorescently labeled by primer extension with 6-arboxyfluorescein (6-FAM) 5'-labeled reporter sequence-specific primer (2 min at 95 C, 20 s at 68 C and 10 min at 72 C) and these products were digested with 5U of HpaI (New England Biolabs) for 2h at 37 C. The fragments were purified using Qiaquick PCR columns (Qiagen), analyzed on an ABI 3130xL genetic analyzer (Applied Biosystems) with peak positions identified by using a set of X-rhodamine (ROX)-labeled MapMarker1000 molecular weight standards (BioVentures). The raw capillary electrophoresis data was processed using Attagraph software (Attagene).
One may read the AC50 as the concentration at which the activity in the assay is half-maximal. Turning to `CCCCN(CCCC)C(=S)S`, the half-maximal activity concentration (AC50) is 100 µM (active).
Consider `Nc1ccc(Br)cc1`, for which the outcome was inactive.
For `CCC[CH2][Sn]([CH2]CCC)([CH2]CCC)[CH2]CCC`, the AC50 was 0.283 µM (active).
As to `CNC(=O)CSP(=O)(OC)OC`, the outcome was inactive.
On to `O=C1c2ccccc2C(=O)C1C(=O)C(c1ccccc1)c1ccc(Cl)cc1` (stereo not given), for which the half-maximal activity concentration (AC50) is 8.58 µM (active).
Consider `O=C(CBr)c1ccc(O)cc1`, for which the compound was called inactive.
On the same count and under the same terms, the entry for `O=C(NC(=O)c1c(F)cccc1F)Nc1cc(Cl)c(F)c(Cl)c1F` is “inactive”; for `c1ccc(-c2cccc(-c3ccccc3)c2)cc1` it is “inactive”; for `CCOP(=O)(OCC)SCCSCC` it is “inactive”.
On the same count and under the same terms, the entry for `CCOC(=O)OC1=C(c2cc(C)ccc2C)C(=O)NC12CCC(OC)CC2` (stereo not given) is “inactive”.
Same read-out and setting: the entry for `Cc1cc(-c2cc(C)c(N)c(C)c2)cc(C)c1N` is “inactive”.
Regarding `C=CCCl`, the compound was called inactive.
For the compound `CCCCS(=O)(=O)Cl`, the compound was classed as inactive.
Same read-out and setting: the entry for `Cc1cc(Cl)ccc1OC(C)C(=O)O` (stereo not given) is “inactive”.
The same measure, in the same setting: the entry for `Clc1ccc(C(Cl)(Cl)Cl)cn1` is “inactive”.
The same measure, in the same setting: the entry for `CN(N=O)C(N)=O` is “inactive”; for `CCCCCCCCCCBr` it is “inactive”; for `O=C(NC(=O)c1c(F)cccc1F)Nc1cc(Cl)c(Oc2ncc(C(F)(F)F)cc2Cl)c(Cl)c1` it is “inactive”.
`CCCCOC(=O)COC(=O)c1ccccc1C(=O)OCCCC`: the compound was called inactive.
As for `CC(C)(c1ccc(O)c(-c2ccccc2)c1)c1ccc(O)c(-c2ccccc2)c1`, the call was inactive.
Still for that read-out and setting: the entry for `C=CCOC(F)(C(F)(F)F)C(F)(F)F` is “inactive”.
On the same count and under the same terms, the entry for `C=CC(F)(C(F)(F)F)C(F)(F)C(F)(F)F` (stereo not given) is “inactive”; for `O=C/C(Cl)=C(/Cl)C(=O)O` it is “inactive”; for `c1csc(-c2ccc(-c3cccs3)s2)c1` it is “inactive”.
On the same count and under the same terms, the entry for `Cc1cc(C(F)(C(F)(F)F)C(F)(F)F)ccc1NC(=O)c1cccc(I)c1C(=O)NC(C)(C)CS(C)(=O)=O` is “inactive”; for `Brc1ccc(Br)cc1` it is “inactive”; for `C=CC(=O)OCC(COC(=O)C=C)(COC(=O)C=C)COC(=O)C=C` it is “inactive”.
As to `CCOP(=S)(OCC)SCSc1cc(Cl)ccc1Cl`, the call was inactive.
As for `O=[N+]([O-])c1ccccc1O`, the compound was called inactive and the AC50 was 27.3 µM (active).
Regarding `Cc1ccccc1OP(=O)(Oc1ccccc1C)Oc1ccccc1C`, the call was inactive.
Still for that read-out and setting: the entry for `Brc1c(Br)c(Br)c(Oc2c(Br)c(Br)c(Br)c(Br)c2Br)c(Br)c1Br` is “inactive”.
The same measure, in the same setting: the entry for `C=CC(Cl)CCl` (stereo not given) is “inactive”.
The same measure, in the same setting: the entry for `CCCCCCCCCCCCCl` is “inactive”.
For `O=[N+]([O-])c1ccc(Cl)c([N+](=O)[O-])c1`, the outcome was inactive.
Turning to `CC(C)(C)c1cc([N+](=O)[O-])cc(C(C)(C)C)c1O`, the concentration at half-maximal activity (AC50) was 2.85 µM (active).
As for `CC1(C)COP(Oc2ccccc2)OC1`, the result was inactive.
On the same count and under the same terms, the entry for `CC(C)[C@H](C(=O)OC(C#N)c1cccc(Oc2ccccc2)c1)c1ccc(OC(F)F)cc1` (stereo not given in full) is “inactive”; for `Oc1c(Br)cc(Br)cc1Br` it is “inactive”.
On the same count and under the same terms, the entry for `N#Cc1ccccc1Cl` is “inactive”.

The record behind these values is PubChem BioAssay (EPA / NIEHS).
